From PubChem BioAssay
Compounds with a hit are over-represented: about 5.5% of the library has one in this group of screens.
Sfp inh: blocks B. subtilis Sfp PPTase activity | Q9F4F7 | Biochemical Sfp PPTase activity, qHTS | AID 1490 | 310,000 tested, 3.5% active | Potency, µM, without a hit: largest response in the series, negative = inhibition, actives largely listed as inhibitors;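 note: the enzyme is Sfp with the accession as filed and its product quenches rhodamine fluorescence; potency is the fitted concentration of half-maximal effect; 0% = enzyme reaction without inhibitor and -100% = no enzyme wells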
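Reaction rates are the 30-min fluorescence difference (ex 525, em 598 nm) in wells containing 15 nM Sfp, 5 uM rhodamine-CoA and 12.5 uM BHQ-2-YbbR at pH 7.6 with 10 mM MgCl2.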
FBPA coupling cs: inhibits coupling enzyme system, counter-screen for aldolase hits. coupling enzyme system counterscreen, AmpLite Red fluorescence. activity change, negative = inhibition, % at 58.2 µM, hits read low. 290,000 tested, 0.67% active. AID 2472; in the data active = activity change below about -30%
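Counterscreen of the coupled detection system alone, without aldolase: glyceraldehyde-3-phosphate coupling enzymes plus AmpLite Red readout. Compounds at 57.5 uM final, 10 min RT preincubation, 20 min RT reaction, fluorescence 525/598 nm.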
ELG1 repair inh: inhibitors of ELG1-dependent DNA repair in HEK293T cells; 330,000 tested, 2.3% active; HEK293T ELG1-luciferase reporter, luminescence, 16 h; DNA damage induced by 5-fluorouridine; Potency, µM (series often up to 46.1 µM), inactives show top-dose activity change, negative = inhibition, most hits filed as inhibitors; note: potency is the fitted concentration of half-maximal effect; nearly all actives have a fitted effect of over 55% in size
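DMSO vehicle served as the neutral condition. Each well held 2,000 cells given 5-fluorouridine plus compound; after 16 hr at 37 °C/5% CO2, ONE-Glo was added and luciferase measured 30 min later.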
Giardia kill: Giardia lamblia killing | AID 540267 | 340,000 tested, 0.15% active | activity change, % at 7.66 µM, hits read low | Giardia lamblia trophozoite viability; in the data active = activity change below about -80%; inconclusive = between about -30% and that limit;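 note: parasites exposed to compound for two days anaerobically before the ATP read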
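Each well holds 100 Giardia trophozoites and compound. After two days (48 hrs) at 37 deg C in anaerobic conditions, ATP is quantified by luminescence.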
* hit, by the source's call; ? = inconclusive; / = no result shown; ! = a repeat was not active. Unless noted, calls come from the whole dose curve; as a rule, active = well fitted curve in the direction sought with a large enough effect; inconclusive = small, poorly fitted or top-dose-only effect, or another doubt; inactive = no such curve, though single readings can be large; an effect the other way counts as inactive or inconclusive. Unless noted, % is set by controls: 0 for no effect and ±100 for the full control effect.

SMILES | Sfp inh | FBPA coupling cs | ELG1 repair inh | Giardia kill
CCOC(=O)c1c(-c2ccc(C)o2)csc1NC(=O)CN1CCCCC1 | 7.9µM* | -6 | -10% | -4
COc1ccc2cc(C(c3nnnn3CCc3ccccc3)N3CCC(O)CC3)c(=O)[nH]c2c1 (stereo not given) | 2% | 0 | -4% | -9
O=[N+]([O-])c1ccc(N2CCCCC2)s1 | 50µM* | -10 | 6% | 0
CCN1/C(=C/c2cc[n+](C)cc2)C=Cc2cc(C)ccc21 | ? | -50* | -18% | 4
Cc1cc(C)c(C#N)c(Cl)n1 | 6% | 3 | 5% | -4
CNS(=O)(=O)c1cccc(C(=O)OCC(=O)/C=C2/N(C)c3ccccc3C2(C)C)c1 | 4% | -12 | ? | 14
Cc1ccc(N2CCN(S(=O)(=O)c3ccc4oc(=O)ccc4c3)CC2)c(C)c1 | 2% | 0 | -1% | -22
CN1CCN(c2ncc3nc(-c4cccc(C#N)c4)c(=O)n(C[C@H]4CCCO4)c3n2)CC1 | 3% | -5 | / | /
Cc1csc(N/N=C/c2ccc(O)c([N+](=O)[O-])c2)n1 | 32µM* | -4 | ? | -11
C/C(CCc1ccc2c(c1)OCO2)=N\NC(=S)NC(C)C | 10% | 0 | 1% | -11
Cn1c(SCC(=O)N2CCN(c3ccccc3)CC2)nnc1-c1ccccc1 | 20% | 5 | ? | -8
CN(c1ccc(C(=O)N2CCN(Cc3ccc4c(c3)OCO4)CC2)cc1)S(=O)(=O)c1ccccc1 | 11% | 0 | 23µM* | 25
Cc1ccc(-c2nc3n(n2)Cc2ccccc2-3)cc1 | -1% | -12 | ? | ?
Cc1nc2c(C(=O)NCc3ccc4c(c3)OCO4)cnn2c(C)c1Cc1ccc(F)cc1Cl | -26% | -2 | 21µM* | -8
FC(F)(F)c1cccc(-c2nc3nc(Cl)c(Cl)nc3[nH]2)c1 | -12% | -36* | ? | -13
Cc1onc(-c2ccccc2Cl)c1C(=O)N(Cc1nc(-c2ccccc2)no1)C1CCCCC1 | -10% | -1 | ? | 1
O=C(CN1C(=O)/C(=C/c2ccco2)SC1=S)Nc1ccc(O)c(C(=O)O)c1 | 50µM* | / | -7% | -15
Cn1c(C(=O)N2CCC(C(=O)N3CCN(Cc4ccc5c(c4)OCO5)CC3)CC2)cc2sccc21 | -5% | 1 | 7.3µM* | -8
CN(C(=O)COC(=O)C1COc2ccccc2O1)C1(C#N)CCCCC1 (stereo not given) | / | / | -1% | 9
CCCSC1=N/C(=C\C=C\c2ccco2)C(=O)S1 | 32µM* | 0 | 5% | -9
Cc1ccccc1NC(NC(=O)OCCn1c([N+](=O)[O-])cnc1C)C(Cl)(Cl)Cl (stereo not given) | 12% | -5 | 9% | -82*
COC(=O)c1ccc(NC(=S)N2CCC(C(N)=O)CC2)cc1 | 32µM* | 1 | -2% | -5
COc1cc(N=c2ssnc2Cl)c(OC)cc1Cl | 10µM* | 4 | ? | -8
Nc1ncnc2c1cnn2-c1ccccc1 | -12% | 1 | ? | -14
CCOC(=O)/C(=C\c1cccnc1)C(=O)c1cc(C(C)=O)c(Nc2ccccc2)s1 | 40µM* | 2 | ? | -17
SMILES | Sfp inh | FBPA coupling cs | ELG1 repair inh | Giardia kill
CCC(=O)OC1C(N(C)C)CC(C)O[C@H]1O[C@H]1[C@H](C)[C@@H](O[C@H]2CC(OC)[C@@H](O)C(C)O2)[C@H](C)C(=O)O[C@@H](CC)[C@](C)(O)[C@@H](O)[C@H](C)C(=O)[C@@H](C)C[C@]1(C)O (stereo not given in full) | 13% | / | / | /
CCC1(C)Cc2c(sc(NC(=S)NC(=O)c3ccccc3)c2C#N)CO1 (stereo not given) | -26% | -1 | ? | 4
O=c1[nH][nH]c2cc([N+](=O)[O-])ccc12 | / | / | / | -11
O=C1CC(c2ccc(F)cc2)CC2=C1C(c1ccc([N+](=O)[O-])o1)Nc1ccccc1N2 (stereo not given) | 8% | -4 | ? | -90*
CS(=O)(=O)N(Cc1ccccc1)c1ccc(C(=O)NCCSCc2ccco2)cc1 | 28µM* | 2 | ? | -27
NS(=O)(=O)c1ccc(CNC(=S)Nc2ccc(F)c(Cl)c2)cc1 | -12% | -2 | ? | -10
Cc1cccc(C)c1NC(=O)C1c2cccc[n+]2CC(=O)N1Cc1ccc2c(c1)OCO2 (stereo not given) | -8% | 1 | -11% | 5
CCN1C(=O)C(=O)N(CC(=O)Nc2ccccc2OC(F)F)C1=O | / | / | 14% | 7
S=c1[nH]c2cc3ccccc3cc2[nH]1 | 56µM*! | -53*! | ? | 17
